TDP-43 rescue – qHTS of TDP-43 Inhibitors: NCGC Sytravon Library Screen | Potency, µM (top dose mostly 46.1 µM), actives largely listed as activators | hit rate 0.45% among 45,000 | yeast TDP-43 toxicity rescue, BacTiter-Glo growth, 24 h | AID 1347073, 2019; active means well fitted activation curve with a large enough effect; further: 0% is about no effect; nearly all actives have a fitted effect of over 55% in size
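TDP-43-expressing yeast, pregrown in raffinose, seeded at OD600 0.02 in galactose medium with compound for 24 hr at 30 deg C. Growth read by BacTiter-Glo luminescence, so rescue of toxicity appears as activation.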
Starred values were filed as active, the others as inactive; i = inactive. Shown is part of a subset that was picked to be rich in hits. Potency means the concentration at half of the fitted maximal effect.

SMILES | TDP-43 rescue
COc1ccc(Br)c2c1-c1nc(NC(=O)c3cccc(C)c3)sc1C2 | i
O=C(Nc1ccc2nn(-c3ccc(Cl)cc3)nc2c1)c1cc2ccccc2o1 | i
Cn1c(=O)c2c(ncn2CCOc2ccc(Br)cc2)n(C)c1=O | 11µM*
CSc1ccc(CCNC(=O)C2=C(C)C(=O)OC23CCCCC3)cc1 | i
COc1ccc(C(=O)c2cc([N+](=O)[O-])ccc2N2CCCC2)cc1 | i
Cc1cccc(OCCSc2nc3ccccc3n2CC(=O)N2CCOCC2)c1 | i
COc1cc(OC)cc(C(=O)N2CCC(N3CCN(c4ccccc4OC)CC3)CC2)c1 | i
O=C(Nc1nc2ccc3ccccc3c2s1)c1ccc(N2CCCCC2)c([N+](=O)[O-])c1 | i
Cc1cc(C)c2c(CC(=O)N(Cc3ccc(Cl)cc3)Cc3ccco3)coc2c1 | i
CC(O)(c1cccnc1)c1nc(-c2ccc3c(c2)OCO3)cs1 (stereo not drawn) | i
O=C(CCCSc1nc2ccccc2s1)NCc1ccc2c(c1)OCO2 | 13µM*
COc1ccc(/C=C(\C#N)C(=O)OCC(=O)Nc2c(C)cccc2C)cc1 | i
CCN(CC)S(=O)(=O)c1ccc(NC(=O)CSc2ncnc3ccccc23)cc1 | 22µM*
COC(=O)c1cc2oc3ccccc3c2n1Cc1c(C)cc(C)cc1C | i
CCOC(=O)c1c(NC(C)=O)c2c3c(sc2n1Cc1nc(-c2cccc(C)c2)oc1C)CCCC3 | i
CCc1ccccc1NC(=O)Cn1nnc(-c2nc(-c3ccc(C)cc3)no2)c1N | i
Cc1ccc(-c2csc(C(C)(O)c3cccc(F)c3)n2)cc1C (stereo not drawn) | i
O=C(CCCn1c(=O)c2sccc2n(Cc2ccc(Cl)cc2)c1=O)NCc1ccc2c(c1)OCO2 | i
CCOc1cccc(C(=O)NC(=S)Nc2cccc(C)c2)c1 | 20µM*
CN(Cc1ccc(F)cc1)C(=O)COc1ccccc1-c1ccccc1 | 25µM*
CC1CCCCC1NC(=S)NC(=O)c1ccccc1Br (stereo not drawn) | i
O=S(=O)(NCc1csc(-c2ccccc2)n1)c1cccc(F)c1 | i
COc1ccc(-c2onc(C)c2-c2cnn(-c3ccccc3)c2)c(O)c1C | i
Cc1ccc(SCCC(=O)N/N=C/c2ccccc2O)cc1 | i
COc1ccccc1CNC(=O)Cc1ccc(OC)c(OC)c1 | i
SMILES | TDP-43 rescue
N/C(=N\OC(=O)c1ccc([N+](=O)[O-])cc1)c1cccnc1 | i
NC(=S)N/N=C/c1ccc(C23CC4CC(CC(C4)C2)C3)cc1 | 7.9µM*
CC1CCCN(C(=O)COc2ccc(-c3ccccc3)cc2)C1 (stereo not drawn) | 11µM*
CN(C)c1ccc(-c2nc3ccccn3c2Nc2ccc3c(c2)OCCO3)cc1 | i
CC(=O)OC[C@@H]1CN(Cc2ccccc2)C[C@H](n2cnc3c(NCc4ccc(F)cc4)ncnc32)O1 | i
COc1ccc(N2CCN(C(=S)NC(=O)c3cccs3)CC2)c([N+](=O)[O-])c1 | 28µM*
COc1cc(C(=O)Nc2sc3c(c2C#N)CCCC3)c(Br)c(OC)c1OC | i
Cc1ccc(NC(=O)N2CCc3cc(S(=O)(=O)N4CCC(C)CC4)ccc32)cc1F | i
COCCNC(=S)N/N=C(\C)c1cccc(C(F)(F)F)c1 | i
Cn1nnnc1N=N/C(=N/Nc1ccccc1)c1ccccc1 | 6.3µM*
O=C(O)c1ccccc1OCCOc1ccccc1 | 22µM*
CCCSc1ncc(Cl)c(C(=O)Nc2c(C(=O)Nc3ccc(C)cc3)oc3ccccc23)n1 | i
O=C(COC(=O)c1ccccc1Br)NC1CCCC1 | i
CCc1nc2c(OCCOc3ccc(F)cc3)cccn2c1N(C)C(=O)C(C)C | i
Cc1ccccc1-c1cc2nc(NCCOc3ccccc3)n(C)c(=O)c2s1 | i
CCCSc1ncc(Cl)c(C(=O)Nc2ccc(OC)cc2OC)n1 | i
Cc1cc2c(c(N3CCOCC3)n1)C(=O)OC2 | i
O=C(CCC(=O)N1CCSc2ccccc21)NCc1ccccc1Cl | i
CC(C)Cc1nnc(NC(=O)c2cc3c(s2)CCC3)s1 | i
O=C(Nc1ccc(F)c(Cl)c1)C1Cc2ccccc2CN1S(=O)(=O)c1ccc(F)cc1 (stereo not drawn) | i
O=C(N/N=C/c1ccccc1O)NC12CC3CC(CC(C3)C1)C2 | i
COc1ccc(CNC(=O)CCSCc2ccccc2Cl)c(OC)c1 | 14µM*
COc1ccc(NC(=O)Cn2c(=O)n(CCCCCC(=O)NCc3ccc4c(c3)OCO4)c(=O)c3sccc32)cc1Cl | i
C#CCOc1c(Br)cc(/C=C2/C(=O)ON=C2C)cc1OC | i
COC(=O)c1cc(OC)c(OC)cc1NC(=O)c1ccc(Br)o1 | i
SMILES | TDP-43 rescue
CSc1ccc(CCNC(=O)C(C)n2nc(C)c3sc4ccccc4c3c2=O)cc1 (stereo not drawn) | i
CCNC(=S)Nc1ccc(Cl)cc1 | i
O=C(Nc1ccc(C(F)(F)F)cc1)C(Cc1ccccc1)n1cccc1 (stereo not drawn) | i
Cc1c(C(=O)O)oc2c1-c1nn(Cc3ccccc3Cl)cc1CC2 | 11µM*
CCOc1ccccc1NC(=O)c1ccccc1-c1ccccc1 | i
O=C(CCl)Nc1cccc(-c2cnc3ccccc3n2)c1 | 13µM*
Cc1occc1C(=O)N/N=C/C(Br)=C\c1ccccc1 | i
O=C(NC1CCCCCC1)C(Cc1ccccc1)n1cccc1 (stereo not drawn) | i
Cc1nn(CC(=O)N2CCN(c3ccccc3F)CC2)c(=O)c2cccn12 | i
Clc1c(-c2ccccc2)nc2ccccn12 | i
CN1CCN(c2ncnc3c2ncn3[C@H]2CN(Cc3ccc4c(c3)OCO4)C[C@@H](CO)O2)CC1 | i
CC(C)(C)c1ccc(OCC(=O)NNC(=S)NC(=O)c2ccccc2[N+](=O)[O-])c(Br)c1 | 11µM*
Cc1cc2c(c(SCC(=O)NCc3ccccc3Cl)n1)C(=O)OC2 | i
CCCSc1ncc(Cl)c(C(=O)Nc2c(C(=O)c3ccc(F)cc3)oc3ccccc23)n1 | i
COc1cccc(C(=O)N2c3ccc(C)cc3C(C)(c3ccccc3)CC2(C)C)c1 (stereo not drawn) | i
Cn1nccc1-c1coc2c(C(=O)NCC3CCOCC3)cccc12 | i
COCCN=c1scc(-c2cc(OC)ccc2OC)n1/N=C/c1c[nH]c2ccccc12 | 20µM*
Cc1cccc(NC(=O)CN2C(=O)C(c3ccccc3)=NC23CCC(C)CC3)c1 (stereo not drawn) | i
COc1ccc(C(=O)NC(=S)N2CCCCC2)cc1[N+](=O)[O-] | i
COc1cccc(-c2nc3ccccc3s2)c1O | i
Cc1ccc2c(c1)C(O)(CC(=O)/C=C/C=C/c1ccccc1)C(=O)N2 (stereo not drawn) | i
CCOc1ccccc1NC(=O)CSC1=NN2CCCC(=O)N=C2S1 | i
CC(C)NC(=O)C1Cc2c(-c3ccc4c(c3)OCO4)ccnc2O1 (stereo not drawn) | i
Cc1cc(NCc2ccccn2)n2ncc(-c3ccccc3)c2n1 | 8.9µM*
N/C(=N\OC(=O)c1ccc(Cl)cc1[N+](=O)[O-])c1cccnc1 | i
Cc1cc(F)ccc1Nc1nc2ccc(Cl)cc2n2cnnc12 | i
N/C(=N\OC(=O)Cc1ccc([N+](=O)[O-])cc1)c1ccc([N+](=O)[O-])cc1 | i
O=C(c1cc(-c2ccccc2O)on1)N1CCCCC1 | i
CCCOc1ccc(N2CC(C(=O)Nc3cccc(Cl)c3Cl)CC2=O)cc1 (stereo not drawn) | i
Cc1c(Cl)cccc1NC(=O)C1CCCN(c2nnc(-n3c(C)ccc3C)s2)C1 (stereo not drawn) | i

Screening data from PubChem BioAssay.
